# Measurements taken from PubChem BioAssay AID602358 (National Center for Advancing Translational Sciences (NCATS), 2012).
# Records with an inconclusive call do not appear. Unmarked numbers belong to inactive results. Active and inactive are the calls of the source. Calls come from the whole dose curve; as a rule, active = well fitted inhibition curve with a large enough effect; inconclusive = small, poorly fitted or top-dose-only effect; inactive = flat fitted curve, though single readings scatter.
# Biological target: Luciferin 4-monooxygenase (Photinus pyralis) (UniProt P08659)
# Sequence (P08659 whole entry, looked up): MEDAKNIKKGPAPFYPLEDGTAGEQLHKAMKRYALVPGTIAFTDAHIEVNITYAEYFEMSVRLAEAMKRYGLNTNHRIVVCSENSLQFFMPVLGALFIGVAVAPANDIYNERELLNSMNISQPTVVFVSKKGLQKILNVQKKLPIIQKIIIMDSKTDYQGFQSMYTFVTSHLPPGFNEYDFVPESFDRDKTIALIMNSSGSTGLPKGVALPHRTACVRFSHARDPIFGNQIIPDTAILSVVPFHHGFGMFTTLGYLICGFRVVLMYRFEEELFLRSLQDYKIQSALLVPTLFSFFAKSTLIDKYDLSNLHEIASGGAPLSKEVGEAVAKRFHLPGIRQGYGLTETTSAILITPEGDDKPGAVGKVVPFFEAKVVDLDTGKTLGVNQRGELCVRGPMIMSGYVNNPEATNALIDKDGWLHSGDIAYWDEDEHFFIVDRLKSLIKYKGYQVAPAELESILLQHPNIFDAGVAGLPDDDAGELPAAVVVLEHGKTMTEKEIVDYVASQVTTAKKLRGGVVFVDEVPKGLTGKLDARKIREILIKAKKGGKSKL
# Test: FLuc inhibitory activity for the follow-up compounds in a biochemical assay with Km concentrations of substrate and 500microM CoASH
# Conditions: purified FLuc, Km substrates + 500 uM CoASH, luminescence; series mostly up to 57.5 µM; activity change, negative = inhibition: at the top concentration
# Excerpt: NCGC Assay Overview: Firefly (Photinus pyralis) luciferase is one of the most commonly used transcriptional reporters. It is considered one of the more dynamically responsive reporters - that is, responsive to changes in reporter transcription - as it requires no post-translational modifications and is enzymatically active directly after protein synthesis (Wood, 1998). With no endogenous expression in mammalian cells and without the requirement of external excitation, it offers very little background signal, thus generally providing excellent signal to background for most assays. Previous profiling work to determine the prevalence of compounds that affect FLuc enzymatic activity (PubChem AID 411) identified that ~3% of the MLSMR library (then at ~72K) inhibited FLuc. […] Of the compounds identified in this profile that inhibited FLuc, 151 compounds were selected for further analysis, in an effort to better understand their mode of inhibiting FLuc. The assay described here was to determine the activity of the compounds in an FLuc assay that contained KM concentrations of substrates and 500uM CoASH.
# NCGC Assay Protocol Summary: Reagents: 50mM Tris acetate, pH 7.5; 10mM Mg acetate; 10uM D-luciferin (Sigma #L9504); 10uM ATP; 0.01% Tween-20; 0.05% BSA; 10nM P. pyralis luciferase (Sigma #L9506); 500 uM CoASH Control compounds used were two known firefly luciferase inhibitors (3-(5-(3-chlorophenyl)-1,2,4-oxadiazol-3-yl)benzoic acid and 5-(2-fluorophenyl)-3-phenyl-1,2,4-oxadiazole), and DMSO. Three microliters containing firefly luciferase substrates in buffer (final concentrations: 50mM Tris acetate, pH 7.5, 10mM Mg acetate, 0.01% Tween-20, 0.05% BSA, 10uM D-luciferin, 10uM ATP, and 500 uM CoASH) are dispensed into each well of a Greiner white, solid-bottom 1536-well format plate using a flying reagent dispenser (FRD). These assay plates were then treated with 23nL of compound or DMSO using a Kalypsys pin tool, which allows for delivery of a 12-point intraplate titration of each compound to the assay plate (quantitative HTS), with a final compound concentrations ranging from approximately ~60uM to 0.3nM. One microliter of firefly luciferase in 500mM Tris-acetate buffer was then delivered by FRD to each well for a final enzyme concentration of 10nM. Luciferase activity was then measured using a ViewLux CCD imager (PerkinElmer), with an average exposure time of 2-30 seconds (2X binning, medium/high gain).
Structure (SMILES),Potency,"activity change, negative = inhibition [%]"
Cc1ccc(C(=O)Nc2cccc(C(=O)O)c2)cc1,3.66 µM (active),–
COc1ccc2nc(NC(=O)c3ccc(NS(=O)(=O)c4cccs4)cc3)sc2c1,2.59 µM (active),–
Oc1ccc(-c2nc3ccccc3s2)c(O)c1,1.83 µM (active),–
Cc1ccc2sc(-c3ccc(N)cc3)nc2c1,0.0411 µM (active),–
Cn1c(N/N=C/c2cc3ccccc3nc2Cl)nc2ccccc21,0.0231 µM (active),–
Cc1ccc(NS(=O)(=O)c2ccc(Cl)c(C(=O)Nc3cccc(C(=O)O)c3)c2)cc1,–,-9.97
CC(C)Oc1ccc(C(=O)Nc2ccc(-c3nc4ccccc4s3)cc2)cc1,–,-11.1
Cc1ccc(C(=O)Nc2ccccc2C(=O)O)cc1S(=O)(=O)N1CCCCCC1,0.919 µM (active),–
Cc1ccc(C(=O)Nc2ccc(C(=O)O)cc2)cc1S(=O)(=O)NCc1ccccc1,–,-14.4
NC(=O)Cc1ccc2sc(-c3ccccc3)nc2c1,1.63 µM (active),–
Cc1ccc(S(=O)(=O)N2CCOCC2)cc1C(=O)Nc1ccccc1C(=O)O,–,-24.6
CCCC(=O)Nc1nc2ccc(OCC)cc2s1,10.3 µM (active),–
O=C(O)c1cccc(NC(=O)c2ccccc2NC(=O)c2ccco2)c1,20.6 µM (active),–
O=C(Nc1ccccc1C(=O)O)c1cccc(S(=O)(=O)N2CCCC2)c1,18.3 µM (active),–
O=C(Nc1ccccc1C(=O)O)c1ccc(Cl)c(S(=O)(=O)N2CCOCC2)c1,5.8 µM (active),–
CC(=O)Nc1cccc(-c2nc3ccccc3s2)c1C,13 µM (active),–
O=C(O)c1cccc(NC(=O)c2ccc(COc3ccc(Cl)cc3)cc2)c1,18.3 µM (active),–
Nc1ccc2nc(-c3ccc(O)cc3)sc2c1,0.146 µM (active),–
COc1ccc2nc(NC(=O)c3cccc(S(=O)(=O)N4CCOCC4)c3)sc2c1,14.6 µM (active),–
COc1ccccc1C(=O)Nc1ccc(C(=O)O)cc1,–,-27.9

Structure (SMILES),Potency,"activity change, negative = inhibition [%]"
Nc1ccc(-c2nc3cc(N)ccc3s2)cc1,0.259 µM (active),–
Cc1ccc(C(=O)Nc2ccc(C(=O)O)cc2)cc1S(=O)(=O)Nc1ccccc1,–,-17.2
O=C(Nc1ccccc1C(=O)O)c1ccccc1,23.1 µM (active),–
COc1cc(OC)cc(-c2nc3ccccc3s2)c1,3.66 µM (active),–
CN(C)S(=O)(=O)c1ccc(C(=O)Nc2ccccc2C(=O)O)cc1,9.19 µM (active),–
CCOc1ccc2nc(NC(=O)c3ccoc3C)sc2c1,0.183 µM (active),–
COc1ccc(C(=O)Nc2ccccc2C(=O)Nc2ccccc2C(=O)O)cc1,0.116 µM (active),–
Nc1ccc2nc(-c3ccccc3)sc2c1,0.058 µM (active),–
CCOc1ccc2nc(NC(=O)Cc3cccs3)sc2c1,5.8 µM (active),–
COc1c(C)cccc1C(=O)Nc1ccc(-c2nc3ccccc3s2)c(Cl)c1,–,-16.4
O=C(Cc1ccccc1)Nc1ccccc1C(=O)Nc1ccc(C(=O)O)cc1,–,-13.8
O=C(Nc1c(Cl)cc(Cl)cc1-c1nc2ccccc2s1)c1ccc(Br)o1,–,-5.98
COc1ccc(C(=O)Nc2ccccc2C(=O)N/N=C/c2ccc(O)c(OC)c2)cc1,0.0037 µM (active),–
Nc1ccc(-c2nc3ccc(N)cc3s2)cc1,0.116 µM (active),–
CN(C)c1cccc(C(=O)Nc2ccc(-c3nc4ccccc4s3)cc2)c1,1.46 µM (active),–
COc1ccc2nc(NC(=O)c3cccs3)sc2c1,13 µM (active),–
Cc1ccc(C(=O)O/N=C(\N)c2ccccn2)cc1,0.0092 µM (active),–
O=C(O)c1ccccc1NC(=O)c1ccccc1Nc1ccccc1,9.19 µM (active),–
CC(=O)Oc1ccc(C(=O)Nc2ccccc2C(=O)Nc2ccc(C(=O)O)cc2)cc1,1.46 µM (active),–
Cc1cccc(C(=O)Nc2ccc(-c3nc4ccccc4s3)cc2Cl)c1,18.3 µM (active),–
